Experimental data from PubChem BioAssay (NCI).
Compounds without any hit were thinned out: in the full panel of roughly 83,000, 20% have a hit.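 For each line, cells grew in 96-well plates with the test compound present at a single concentration for 48 hours.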 Unmarked numbers belong to inactive results. Active and inactive are the calls of the source. The calls were made as follows: active = growth percent below 10; inactive = the rest.

Columns and labels:
Test in all cases: NCI-60 one-dose screen, 48 h (100 = growth as untreated, 0 = no growth, -100 = all killed)
Details in all cases: 10 µM
[1] = system: NCI-H23 lung
[2] = system: NCI-H226 lung
[3] = system: HOP-62 NSCLC
[4] = system: NCI-H460 lung
[5] = system: HOP-92 NSCLC
[6] = system: NCI-H522 lung
[7] = system: 786-0 renal
[8] = system: COLO 205 colon
[9] = system: K-562 leukemia
[10] = system: MDA-MB-231 breast
[11] = system: SF-268 CNS
[12] = system: SF-295 CNS
[13] = system: SF-539 CNS
[14] = system: UACC-257 melanoma
[15] = system: M14 melanoma
[16] = system: A549/ATCC NSCLC
[17] = system: DU-145 prostate
[18] = system: MALME-3M melanoma
[19] = system: RXF 393 renal

| SMILES | growth [1] [%] | growth [2] [%] | growth [3] | growth [4] | growth [5] | growth [6] | growth [7] | growth [8] | growth [9] | growth [10] [%] | growth [11] [%] | growth [12] | growth [13] | growth [14] [%] | growth [15] | growth [16] [%] | growth [17] [%] | growth [18] [%] | growth [19] |
| --- | --- | --- | --- | --- | --- | --- | --- | --- | --- | --- | --- | --- | --- | --- | --- | --- | --- | --- | --- |
| CC(C)=CCC/C(C)=C/CC/C(C)=C/CC/C=C(\C)CC/C=C(\C)CCC(=O)Nc1ccn(C2OC(CO)C(O)C2(F)F)c(=O)n1 (stereo not drawn) | 25.3 | 50.3 | 11.1% | 6.85% (active) | 10.2% | 26.1% | -11.2% (active) | 43.5% | 26.7% | 65.2 | 19.9 | -41.3% (active) | -22.3% (active) | 18.5 | 2.42% (active) |  |  |  |  |
| COc1ccccc1/C=N\N/C(N)=N\N=C\c1ccccc1OC | 26.8 | 48.5 | -24.8% (active) | 2.85% (active) | 48.9% | 4.02% (active) | 7.99% (active) |  | 2.34% (active) | 21.7 | 41.4 | 5.03% (active) | -35.5% (active) | 46.3 | -3.67% (active) |  |  |  |  |
| O=C(Nc1nc(-c2ccccc2)nc2c1sc(=S)n2-c1ccccc1)C(F)(F)F | 89.9 | 90.3 | 101% | 99.3% | 81.4% |  | 98.9% | 115% | 79.4% | 89.7 | 98.4 | 88.4% | 96.5% | 82.9 | 101% | 74.9 | 99.6 | 124 | 98% |
| C=CCn1c(SCC(=O)Nc2ccc(C(=O)/C=C/c3ccc(OC)cc3)cc2)nnc1-c1ccc(OC)c(OC)c1 | 89.3 | 82.7 | 92.6% | 91.7% | 83.2% | 65.6% | 79.9% | 114% | 63.6% | 72.3 | 84.1 | 93.5% | 102% | 84.6 | 89.6% |  | 97.7 | 110 | 84.7% |
| O=C(N/N=C/c1ccc(Cl)cc1)c1ccccc1Nc1cccc(C(F)(F)F)c1 | 91.2 | 81.2 | 72.9% | 86.8% | 73.7% | 77.9% | 86% | 108% | 59.9% | 74.5 | 84.6 | 86.8% | 48.9% | 96.9 | 91.5% |  |  |  |  |
| COc1cc(C)ccc1Oc1nc(Nc2ccc(N3CCOCC3)cc2)ncc1NC(=O)Nc1cc(C(F)(F)F)cc(C(F)(F)F)c1 | 72 | 84.3 | 58.5% | 24.7% | 66.8% | 73.2% | 55% | 109% | 40.3% | 51.5 | 49.7 | 60.2% | 65.6% | 84.3 | 73% |  | 23.3 | 108 | -27.6% (active) |
| O=C(CSc1nccc(Nc2cccc3ccccc23)n1)c1ccc(Cl)cc1 | 79.6 | 84.8 | 81.9% | 99.5% | 82.5% |  | 102% | 108% | 84.3% | 79.1 | 95 | 95% | 94.5% | 109 | 85.8% | 87.7 | 116 | 101 | 106% |
| CCN(CC)CCCOc1cccc2c1C(=O)c1cccc(OCCCN(CC)CC)c1C2=O | 38.2 | 42.8 | 48.1% | 16.5% | 21.2% | 43.8% | 40.8% | -12% (active) | 16.1% | 35.5 | 44.3 | 45.2% | 40.2% | 47.9 | 48.1% |  | 38.4 | 39.9 | 31.2% |
| O=C(N/N=C/c1ccc([N+](=O)[O-])cc1)c1ccccc1Nc1cccc(C(F)(F)F)c1 | 91.2 | 95.2 | 89.4% | 115% | 61% | 88.8% | 73% | 131% | 107% | 80.5 | 98.4 | 105% | 60.7% | 95.5 | 86.4% |  |  |  |  |
| O=S(=O)(Oc1ccc(-c2ccc3sccc3c2)cc1)c1ccccc1 | 89 | 92.5 | 113% | 103% | 111% | 87.3% | 100% | 109% | 89.6% | 97.3 | 105 | 93.9% | 108% | 104 | 114% |  | 107 | 105 | 97.1% |
| COc1ccc(C(=O)COc2cccc(/C=C3\Cc4ccccc4C3=O)c2)cc1 | 74.5 | 73.4 | 93.2% | 111% | 48.7% | 56.6% | 82.2% | 124% | 80.5% | 66.5 | 77.2 | 87.1% | 75.9% | 83.5 | 81.2% |  |  |  |  |
| N#Cc1c(N)nc(-c2cc(F)cc(C(F)(F)F)c2)nc1-c1ccccc1F | 51.9 | 30.1 | 21.9% | 15.2% | 34.7% |  | 1.27% (active) | 24.7% | 56.7% | 21.3 | 55.3 | 35.2% | 52.1% |  | 63.1% | 41.7 | 61 | 33.2 | 37.4% |
| CS(=O)(=O)c1nccc(-c2c(-c3cccc(O)c3)nc3sccn23)n1 | 109 | 95.4 | 95.9% | 97.4% | 29.8% |  | 77.2% | 114% | 101% | 74.4 | 98.5 | 103% | 92.4% | 92.9 | 94% | 97.5 | 90.9 | 94.7 | 85% |
| CC(=O)C1N=NCC1c1ccccc1 (stereo not drawn) | 106 | 98 | 112% | 98.8% | 73.8% | 88.5% | 110% | 114% | 80.4% | 97.9 | 104 | 95.4% | 103% | 110 | 99.3% |  | 110 | 95.2 | 106% |
| O=C(Nc1ccc2c(O)cc(S(=O)(=O)O)cc2c1)c1ccc([N+](=O)[O-])cc1 | 100 | 96.2 | 83.3% | 107% | 89.8% |  | 98.6% | 91.8% | 99% | 105 | 93.9 | 98.2% | 97% | 74.6 | 94.6% | 79.3 | 99.7 | 99.8 | 105% |
| CCC(=O)OC1CCC2C3CCC(=O)OC3C(C)(CCC(=O)O)CC12C (stereo not drawn) | 33.1 | 60.1 | 38.5% | 42.6% | -1.1% (active) | 24.7% | -41.7% (active) | 41.7% | 2.12% (active) | 19.6 | 50.1 | -18.6% (active) | 5.18% (active) | 55.7 | 25.8% |  |  |  |  |
